Results from PubChem BioAssay AID720690 (Broad Institute, 2013).
Entries with a potency or affinity are not part of this list. A number with no mark means an inactive call.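 Rule for the calls: active = every repeat run showing a signal drop whose fitted half-maximal concentration is at most twice the top tested concentration; inconclusive = repeat runs disagree, or flat partial drop, or poor fit; inactive = the rest.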

Experiment: general mammalian cell viability loss – activator set, cherry-pick, cytotoxicity control for miR-122 modulator project, dose response (AID 720690);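 note: 0% = neutral control wells and -100% = MG132 cytotoxic control wells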
Conditions: HEK293T viability, CellTiter-Glo luminescence, 48 h; series mostly up to 26 µM; activity change, negative = cytotoxicity: at the top concentration

Structure (SMILES) | activity change, negative = cytotoxicity
CC(C)C(=O)Nc1ccc2c(c1)C(=O)N(C)[C@@H]1CC[C@@H](CC(=O)N[C@H](C)c3ccccc3)O[C@@H]1CO2 | -3.75% [at 23.5 µM]
C/C=C/c1ccc([C@@H]2[C@H](CO)N(Cc3ccccn3)[C@H]2CNC(=O)CC)cc1 | 10.8%
c1ccc(CCNc2nnnn2-c2ccccc2)cc1 | -6.71%
Cc1ccc(-n2ncc(C(=O)Nc3cc(Cl)ccc3C)c2C2CCNCC2)cc1C | -5.6%
COc1ccccc1C#Cc1ccc([C@H]2[C@@H](CO)N3CCCCN(CCC(F)(F)F)C[C@H]23)cc1 | -32.3% [at 23.5 µM]
O=C(C1CC1)N(CCN(C(=O)C1CC1)c1ccccc1)c1ccccc1 | -9.34%
COCCNC(=O)C[C@H]1CC[C@@H]2[C@H](COc3ccc(NC(=O)C4CCOCC4)cc3C(=O)N2C)O1 | 5.15%
O=C(Nc1ccccc1)N1C[C@@H]2[C@H](c3ccccc31)[C@H](CO)N2Cc1cocn1 | -12.2%
C[C@H](CO)N1C[C@H](C)[C@H](CN(C)C(=O)C2CCC2)Oc2cc(-c3ccc(C(=O)N(C)C)cc3)ccc2S1(=O)=O | 3.87%
COC(=O)C[C@@H]1CC[C@@H]2[C@@H](COc3ccc(NC(=O)c4cscn4)cc3C(=O)N2C)O1 | 2.84%
CO[C@@H]1CN(C)C(=O)c2ccc(NS(=O)(=O)c3ccc(C)cc3)cc2OC[C@@H](C)N(C(=O)NC(C)C)C[C@H]1C | 8.28%
O=C(NCC(c1cccnc1)N1CCOCC1)NC1CCCCC1 (centres undefined) | 0.711%
C[C@H](CO)N1C[C@H](C)[C@H](CN(C)CC2CCCCC2)OCCCC[C@H](C)Oc2ccc(NC(=O)Nc3cccc4ccccc34)cc2C1=O | -26% [at 12 µM]
O=C(CC(F)(F)F)N1C[C@H]2[C@@H](c3ccccc31)[C@H](CO)N2C(=O)Cc1cccnc1 | -9.44%
CC(C)C(=O)Nc1ccc2c(c1)C(=O)N(C)[C@H]1CC[C@H](CC(=O)Nc3cccc(F)c3)O[C@@H]1CO2 | -0.432%
CN(C[C@H]1[C@H](c2ccccc2)[C@@H](CO)N1CC1CC1)C(=O)c1cccc(F)c1 | -1.25% [at 23.5 µM]
CN1C(=O)c2cc(NC(=O)c3cccc(F)c3)ccc2OC[C@H]2O[C@H](CC(=O)O)CC[C@@H]21 | -4.45%
Cc1cccc(NC(=O)c2sc3nc(-c4ccc(F)cc4)cn3c2C)n1 | -7.21%
O=C(N/N=C/c1ccco1)c1cccc(N2CCCC2=O)c1 | -1.22%
COC(=O)C[C@@H]1CC[C@@H]2[C@H](COc3ccc(NS(=O)(=O)c4ccc(F)cc4)cc3C(=O)N2C)O1 | -7.83%

Structure (SMILES) | activity change, negative = cytotoxicity
COCC(=O)Nc1ccc2c(c1)C(=O)N(C)[C@@H]1CC[C@H](CC(=O)NC3CCCC3)O[C@H]1CO2 | -3.23%
CNC(=O)C[C@H]1CC[C@@H]2[C@H](COc3ccc(NC(=O)NC(C)C)cc3C(=O)N2C)O1 | -2.56% [at 23.5 µM]
CNC(=O)C[C@@H]1CC[C@@H]2[C@H](COc3ccc(NC(=O)Nc4cccc(C)c4)cc3C(=O)N2C)O1 | 7.34%
CN(C(=O)c1ccccc1Cl)C1CCCCC1 | -4.24%
COc1cccc(CNC(=O)C[C@H]2CC[C@@H]3[C@@H](COc4ccc(NC(C)=O)cc4C(=O)N3C)O2)c1 | -11.6%
COc1ccc(C(C#N)Nc2ccc(C)cc2)cc1 (centres undefined) | -11%
Cc1cnc(NC(=O)c2cc3c(C)nn(-c4ccccc4)c3s2)s1 | -35.6%
CC(=O)N1[C@H](CO)[C@@H](c2ccccc2)[C@H]1CN(CC(C)C)C(=O)c1ccccn1 | 7.05% [at 23.5 µM]
CO[C@H]1CN(C)C(=O)c2cc(NC(=O)c3ccccc3F)ccc2OC[C@@H](C)N(C)C[C@@H]1C | -1.08%
COc1cccc(C(=O)Nc2ccc3c(c2)C(=O)N(C)[C@@H]2CC[C@H](CC(=O)NCc4ccc(F)cc4)O[C@@H]2CO3)c1 | -25.6%
CC(=O)N1[C@H](CNC(=O)C2CC2)[C@H](c2ccc(-c3cccc(F)c3)cc2)[C@@H]1CO | -11.7%
COc1ccc(N2CCN(C(=O)CSc3nnc(CNc4ccccc4)o3)CC2)cc1 | -20.4%
CN1CCN(c2ccc(Cl)cc2NC(=O)c2ccc(S(=O)(=O)N3CCCCCC3)cc2)CC1 | -2.63%
Oc1ccc(-c2nc(-c3ccc(O)c(O)c3)cs2)cc1 | -10.1%
C/C=C/c1ccc([C@@H]2[C@@H](CO)N(C(=O)C3CC3)[C@H]2CN(C)C(=O)CC2CC2)cc1 | 5%
O=C(NC[C@@H]1[C@H](c2ccccc2)[C@@H](CO)N1Cc1cccnc1)c1ccccn1 | 35.7%
C/C=C/c1ccc([C@@H]2[C@@H](CNC(=O)CC)N(Cc3ccccn3)[C@H]2CO)cc1 | -6.56%
C[C@@H]1CN([C@@H](C)CO)S(=O)(=O)c2ccc(-c3ccc(C(=O)N(C)C)cc3)cc2O[C@@H]1CN(C)C(=O)C1CCC1 | -6.11%
CC(C)C(=O)Nc1ccc2c(c1)C(=O)N(C)[C@H]1CC[C@@H](CC(=O)NCc3ccccc3F)O[C@H]1CO2 | -2.13% [at 23.5 µM]
